# PubChem BioAssay (NCI)
# The panel holds about 83,000 compounds, 20% with a hit somewhere; the sample as a whole holds those more often.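 Note: values are percent growth. 100 is the growth of untreated cells, values between 100 and 0 indicate rising inhibition; between -100 and 0 indicates cell death.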 Active and inactive are the calls of the source. The calls were made as follows: active = growth percent below 10; inactive = the rest.
# Test system: HL-60(TB) leukemia
# Experiment: NCI-60 one-dose screen, 48 h (100 = growth as untreated, 0 = no growth, -100 = all killed)
# Conditions: 10 µM unless noted
row,Compound,growth
1,CCC(=O)OC1CCC2C3CCC(=O)OC3C(C)(CCC(=O)O)CC12C (configuration not stated),-23.2% (active)
2,O=C(CSc1nnc(-c2cc(-c3ccccc3)nc3ccccc23)n1-c1ccccc1)Nc1ccc(C(=O)/C=C/c2ccc(Cl)cc2)cc1,89% (inactive)
3,CCCCN1c2nc3ccccc3cc2Sc2cc3ccccc3nc21,101% (inactive)
4,COc1ccc(-c2nn(-c3ccc(NC(=O)c4ccc(Cl)c(C(F)(F)F)c4)cc3)cc2-c2ccncc2)cc1Cl,2.89% (active)
5,O=[N+]([O-])c1ccc(Oc2cc(Cl)c(Cl)cc2Cl)c(C(F)(F)F)c1,104% (inactive)
6,CCN1C(=O)N(CC)C2C1NN=c1s/c(=C\c3ccc(F)cc3)c(=O)n12 (configuration not stated),-47% (active)
7,Nc1nc(SCc2cccc([N+](=O)[O-])c2)c2[nH]cnc2n1,94.9% (inactive)
8,N#Cc1cnn2c(-c3ccc(Cl)cc3)nc(NCCc3ccccc3)nc12,85.1% (inactive)
9,CCc1ccc(C2=NN(c3ccc(S(C)(=O)=O)cc3)C(=O)CC2)cc1,6.73% (active)
10,Cc1cc(=O)oc2cc(Oc3nc(-c4ccc(Cl)cc4)cn4c(-c5ccc(Cl)cc5)cnc34)ccc12,86.8% (inactive)
11,C[C@@H](NC(=O)c1ncnc(N)c1Cl)c1ncc(C(=O)Nc2cc(C(F)(F)F)c(Cl)cn2)s1,35.4% (inactive)
12,CCOC(=O)c1ccc2c(c1)[n+](=O)c(C(=O)C1CCCS1)c(C(F)(F)F)n2[O-] (configuration not stated),-69% (active)
13,CCC(C)CC(C)C(=O)c1c(O)ccn(O)c1=O (configuration not stated),-0.418% (active)
14,CN1CCN(Cc2ccc(NC(=O)c3cncc(C#Cc4c(N)ncc5ccccc45)c3)cc2C(F)(F)F)CC1,-53.2% (active)
15,CC/C(=C(/c1ccc(Cl)cc1)c1ccc(OCCN2CCCCC2)cc1)c1ccc(Cl)cc1,68.5% (inactive)
16,CN(c1ccccc1)c1ncnc2c1ncn2C,105% (inactive)
17,C[N+]1=C(/C=C/c2ccc(O)c3ncccc23)C(C)(C)c2ccccc21,32.5% (inactive)
18,COc1ccc(C2c3ccc4ccccc4c3Oc3nc(C)[nH]c(=O)c32)cc1 (configuration not stated),99.3% (inactive)
19,C/C=C(\C)C(=O)N[C@H]1[C@@H](OC(C)=O)C[C@]2(C)C3CC[C@@]4(C)C(CC[C@@H]4C(C)N(C)C)C3CCC2[C@H]1O (some centres not stated),70.5% (inactive)

row,Compound,growth
1,CN(C)c1ccc(C2C(C#N)=C(/N=C/c3ccccc3)Oc3c2ccc2ccccc32)cc1 (configuration not stated),29.5% (inactive)
2,COc1ccc(C2CC(c3cccc(Nc4ccnc5cc(Cl)ccc45)c3)=NN2C=O)cc1 (configuration not stated),-38.2% (active)
3,Cc1cc(C)c(NC(=O)c2sc3nc4c(cc3c2N)C(=O)CCC4)c(C)c1,14.6% (inactive)
4,CCCCCSc1ccc2nc(NC(=O)OCC)sc2c1,4.55% (active)
5,Cc1ccc(NCc2cn(-c3ccc(C(=O)O)cc3)nc2-c2ccc(C(=O)O)cc2)cc1,106% (inactive)
6,Cc1cccnc1NC(=S)Nc1ncccc1C,136% (inactive)
7,C#CC[C@@H]1C[C@]2(C)[C@H]3CC=C4[C@H]5[C@@H](C)[C@H](C)CC[C@]5(C(=O)NCCCCCCCCN)CC[C@@]4(C)[C@]3(C)CC[C@H]2C(C)(C)[C@H]1OC(C)=O,-15.1% (active)
8,O=C1c2ccccc2C(=O)c2c1cc1c(c2[N+](=O)[O-])OCO1,7.66% (active)
9,CC(=O)CC1CCCC1c1ccc2ccccc2c1 (configuration not stated),101% (inactive)
10,C=C1C(=O)O[C@H]2[C@H]1CC/C(COC(=O)/C=C\C(=O)O)=C\CC[C@@]1(C)O[C@@H]21,105% (inactive)
11,O=C1c2c(c3c4cc(Br)ccc4[nH]c3c3ccc4ccccc4c23)C(=O)N1O,116% (inactive)
12,COc1ccc(C2OC(c3cc(-c4cc5ccccc5o4)nn3-c3ccccc3)=NN2C(C)=O)cc1 (configuration not stated),84.3% (inactive)
13,COc1cccc(-c2nc3sccn3c2-c2ccnc(NCCN3CCCNS3(=O)=O)n2)c1,108% (inactive)
14,CCN(CC)CCCCNc1c2ccccc2[n+](C)c2c1[nH]c1ccccc12,22.7% (inactive)
15,COc1cc(C2CC(c3ccc(Nc4nc(Nc5ccc(F)cc5)nc(Nc5ccc(Cl)cc5)n4)cc3)=NN2C(C)=O)cc(OC)c1OC (configuration not stated),35.2% (inactive)
16,Cc1cc2ccccc2c2cc3ccccc3cc12,49.4% (inactive)
17,COc1ccc(CN2c3ccccc3Oc3ccccc32)cc1O,15.6% (inactive)
18,O=S(=O)(NCCCNc1cc(-c2cn(-c3ccccc3)nc2-c2cccc(O)c2)ccn1)c1cccc(F)c1,39.1% (inactive)
